Most compounds without a hit are left out; they make up all but 1.4% or so of the library.
p-CIP stab down: compounds decreasing mouse p/CIP protein stability. decrease of EGFP signal, % at 10 µM. AID 1984. hit rate 0.01% among 290,000. F442A p/CIP-EGFP cells, EGFP fluorescence, 16 h;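 active means EGFP signal decrease of at least 30% at 10 µM or well 3 SD below plate mean, unless failing retest; inactive means the rest, including hits failing retest or dose response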
Target sequence (Q05BA5 1-1403): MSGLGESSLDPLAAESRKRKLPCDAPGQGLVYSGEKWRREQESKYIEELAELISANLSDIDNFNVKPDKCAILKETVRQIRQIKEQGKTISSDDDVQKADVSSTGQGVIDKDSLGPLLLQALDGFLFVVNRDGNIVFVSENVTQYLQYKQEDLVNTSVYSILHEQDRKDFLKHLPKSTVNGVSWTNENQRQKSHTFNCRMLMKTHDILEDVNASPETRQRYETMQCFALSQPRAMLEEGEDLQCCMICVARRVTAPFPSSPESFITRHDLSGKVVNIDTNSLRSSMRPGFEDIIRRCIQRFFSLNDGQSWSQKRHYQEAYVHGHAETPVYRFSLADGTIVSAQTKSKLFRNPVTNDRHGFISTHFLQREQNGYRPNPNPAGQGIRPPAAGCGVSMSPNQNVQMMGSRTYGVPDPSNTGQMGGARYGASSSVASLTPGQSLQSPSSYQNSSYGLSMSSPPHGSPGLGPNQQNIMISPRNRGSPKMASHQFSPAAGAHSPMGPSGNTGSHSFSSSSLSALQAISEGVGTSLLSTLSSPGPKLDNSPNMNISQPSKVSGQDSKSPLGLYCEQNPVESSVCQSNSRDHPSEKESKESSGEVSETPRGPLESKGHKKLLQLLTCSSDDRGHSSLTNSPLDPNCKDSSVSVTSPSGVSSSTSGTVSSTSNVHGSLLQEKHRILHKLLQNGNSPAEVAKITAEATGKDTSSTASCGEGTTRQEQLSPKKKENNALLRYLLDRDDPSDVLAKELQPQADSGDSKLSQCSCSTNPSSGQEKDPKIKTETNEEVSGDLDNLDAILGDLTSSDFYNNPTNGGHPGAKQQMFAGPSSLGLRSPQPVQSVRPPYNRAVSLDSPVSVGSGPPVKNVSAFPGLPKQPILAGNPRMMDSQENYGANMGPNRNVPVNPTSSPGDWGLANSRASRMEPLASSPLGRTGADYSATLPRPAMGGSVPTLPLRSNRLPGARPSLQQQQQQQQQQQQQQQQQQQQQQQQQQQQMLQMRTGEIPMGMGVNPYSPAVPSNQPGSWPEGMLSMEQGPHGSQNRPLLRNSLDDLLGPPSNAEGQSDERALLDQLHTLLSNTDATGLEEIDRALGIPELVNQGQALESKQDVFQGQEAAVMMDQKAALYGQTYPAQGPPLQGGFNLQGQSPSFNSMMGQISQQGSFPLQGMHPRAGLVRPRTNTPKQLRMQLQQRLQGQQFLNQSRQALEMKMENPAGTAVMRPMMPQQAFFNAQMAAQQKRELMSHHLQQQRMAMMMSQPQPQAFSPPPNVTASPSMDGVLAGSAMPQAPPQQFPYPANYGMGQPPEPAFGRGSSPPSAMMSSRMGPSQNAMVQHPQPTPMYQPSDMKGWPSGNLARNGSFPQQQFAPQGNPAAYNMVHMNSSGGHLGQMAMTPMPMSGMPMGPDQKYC
MsrA act: activators of bovine methionine sulfoxide reductase A; purified bovine MsrA, absorbance read-out; AID 602163; hit rate 0.3% among 360,000; activation, % at 10.6 µM; in the data active means activation above about 7.5%;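 further: 0% = vehicle and 100% = reference activator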
MsrA inhibitor: bovine MsrA inhibition; purified bovine MsrA, absorbance read-out; inhibition, % at 15.5 µM; AID 651718; hit rate 0.75% among 360,000;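 further: 0% = vehicle wells with enzyme and 100% = reference inhibitor wells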
14-3-3 Bad PPI: disrupts binding of bovine 14-3-3 zeta to phospho-Bad peptide | hit rate 0.71% among 220,000 | TR-FRET 14-3-3zeta/Dy647-pBad peptide displacement, 1 h | inhibition, % at 21.7 µM | AID 781;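 active means inhibition above about 70%, limit read from the data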;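 further: 0% = full 14-3-3 plus peptide FRET controls and 100% = background without 14-3-3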
MsrA conf: confirmation of bovine MsrA inhibitors; shares compounds with MsrA inhibitor; purified bovine MsrA, absorbance read-out; inhibition, % at 15.5 µM; hit rate 41% among 2,300;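 further: coupled to thioredoxin reductase with NADPH and selenocystamine and DMSO as substrate; 0% = vehicle only and 100% = full effect of reference inhibitor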
An asterisk follows results filed as active; · = no result given; [ ] = another dose, or the depositor's remark. Unless noted, no stated cut-off is given here; in the data, active means inhibition above about 4.5%; inactive means the rest.

SMILES	p-CIP stab down	MsrA act	MsrA inhibitor	14-3-3 Bad PPI	MsrA conf
O=C(N/N=C\C=C\c1ccc2c(c1)OCO2)c1cccnc1	-20	-15	8.0*	-4	5.7*
CCN(CC)c1ccc(C=Nc2ccccc2C)c(O)c1	-7	-4	6.5*	0	3
CC(C)c1cc(O)c(-c2ccccc2)c(=O)n1-c1ccc(Cl)cc1	-7	-8	1	18	·
Cc1cc(N2CCN(S(C)(=O)=O)C[C@H]2C)ccc1N1CCN(Cc2ccccc2)[C@H](C)C1	·	·	-1	·	·
O=C1c2ccc3c4c(ccc(c24)C(=O)N1c1cccc(O)c1)C(=O)N(c1cccc(O)c1)C3=O	-8	3	9.5*	-1	7.1*
CCCNc1nc2ccccc2c(=O)[nH]1	7	-8	2	-19	·
COc1cc(/C=N/NC(=O)c2cc(-c3ccc4c(c3)OCO4)n[nH]2)ccc1O	-13	-11	5.5*	2	3
CCOC(=O)C1=C(c2ccccc2)OC(N)=C(C#N)C1c1ccco1 (stereo not drawn)	-8	-4	6.3*	-7	3
CC(C)=CCCC1=CC[C@H]2[C@@H](C1)C(C(C)C)=CC(=O)[C@@]2(C)O	·	·	1	·	·
COc1ccc(-c2cc(=O)c3cccc(CC(=O)O)c3o2)cc1	·	·	5.0*	·	4.6*
Cc1ccc2nc(-c3ccc(SCC(=O)O)nc3)[nH]c2c1	-5	-13	8.9*	14	4.7*
CC(=O)Nc1ccc(C(=O)N/N=C/c2cc(Br)cc(Br)c2O)cc1	-1	-3	0	0	·
Cc1ccnc(N2C(=O)c3cccc4c([N+](=O)[O-])ccc(c34)C2=O)c1	-14	0	12*	19	8.6*
CCN(CC)c1ccc(C(=O)OCC(=O)Nc2ccccc2-c2ccccc2)cc1	-10	-8	5.8*	1	3
COc1cccc2cc(C(=O)Oc3ccc(NC(C)=O)cc3)c(=O)oc12	-6	-3	4.7*	14	1
Cc1ccc(C2NC(=S)NC3=C2C(=O)CC(C)(C)C3)cc1 (stereo not drawn)	-17	5	4.8*	2	1
CCc1cccc(C)c1Nc1nc2ccccc2n2cnnc12	4	-3	5.4*	·	4
N#CC(=Nc1cccc(F)c1)C1=C(O)c2ccccc2C1=O	·	-9	5.2*	·	4
CCN(c1cccc(C)c1)S(=O)(=O)c1nnc(NC(=O)c2ccco2)s1	-7	-4	3	·	·
COc1cccc2c1Oc1cc([N+](=O)[O-])cc(N(C)C(C)=O)c1C=C2	-5	-8	15*	·	11*
CCN(CC)C1=CC(=[N+]2CCCC2)CC(C)(C)C1	-7	-7	5.7*	4	4
Cc1[nH]c2ccccc2c1-c1nc2ccccc2[nH]c1=O	-7	-5	0	·	·
Nc1ccc(-c2nc3c(Cl)cc(N)cc3[nH]2)cc1	6	-5	5.2*	10	4
CCCn1c(SCC(=O)C(C)(C)C)nc2ccccc21	-2	-6	1	11	·
CC(=O)C1=C(O)C(=O)N(Cc2cccnc2)C1c1ccccc1 (stereo not drawn)	0	-7	6.4*	10	2
SMILES	p-CIP stab down	MsrA act	MsrA inhibitor	14-3-3 Bad PPI	MsrA conf
CC(=O)c1sc(NC(=O)c2cccnc2Cl)nc1C	-12	-5	5.0*	-6	3
O=c1cc(-c2ccc(O)cc2)oc2ccccc12	-3	-4	3	-6	·
CC(=O)c1cnc(N(C)C)s1	-1	-3	6.5*	-2	4
COc1ccc(-c2cc3ccc(OCc4nn[nH]n4)cc3oc2=O)cc1OC	-29	-5	6.5*	7	4
COc1ccc(S(=O)(=O)Nc2cc(Sc3ncn[nH]3)c(O)c3ccccc23)cc1	-27	·	64*	87*[fluorescence artefact?]	0
O=C(N/N=C/c1ccc(O)c([N+](=O)[O-])c1)c1ccncc1	-3	-5	5.6*	5	4.9*
COC(=O)[C@]12C[C@H](CC(=O)NCc3ccc(OC)c(OC)c3)C(=O)N(Cc3ccc4c(c3)OCO4)C1=C[C@H](C(C)(C)C)O[C@@H]2C	·	·	1	·	·
O=C(N[C@H](c1cccc(Br)c1)[C@@H]1CCCC=C1c1ccccc1)C(F)(F)F	·	·	3	·	·
Cc1cc(OCC(=O)N2CCc3ccccc3C2)c2c(-c3ccccc3)cc(=O)oc2c1	-8	-3	15*	9	14*
N#CC1=C(N)Oc2c(O)cc3ccccc3c2C1c1ccsc1 (stereo not drawn)	6	-4	8.5*	-6	10*
COc1ccc(/C=C/C(=O)NCCCNC(=O)/C=C/c2ccc(OC)c(OC)c2)cc1OC	·	-2	2	·	·
COc1ccc(NS(=O)(=O)c2cc(-c3cnc(C4CC4)o3)ccc2C)cc1	-5	-3	11*	·	7.2*
O=S1(=O)N=C(N(CCO)/N=C/C=C/c2ccccc2)c2ccccc21	1	-8	8.3*	-18	5.7*
COc1cccc(CNC(=O)[C@H]2CCCN2C(=O)[C@H]2CCCN2C(=O)N2CCOCC2)c1	·	·	-1	·	·
C#CCOC(=O)/C(=C/C=C/c1ccccc1)NC(=O)c1ccccc1	-14	-6	5.2*	0	3
COc1cccc(S(=O)(=O)N(C)C[C@@H]2Oc3ncc(Br)cc3C(=O)N([C@H](C)CO)C[C@@H]2C)c1	·	·	0	·	·
O=C(N/N=C/c1ccc2c(c1)OCO2)c1ccc2c(c1)OCO2	2	-5	4.7*	·	4
O=C(O)c1ccc(/C=C/C(=O)c2ccc3c(c2)OCCCO3)cc1	-17	-5	6.5*	·	2
O=C(CCc1ccccc1)n1nc(-c2ccccc2)nc1NCc1ccco1	2	-1	1	-5	·
Cc1ccccc1CN1CCN(C(=O)[C@H]2O[C@@H](n3cnc(C(N)=O)n3)[C@H](O)[C@@H]2O)CC1	·	·	-2	·	·
CC(=O)Oc1cc(C)cc2oc(=O)cc(-c3ccccc3)c12	-7	1	9.1*	·	1
COc1cc(/C=N/NC(=O)c2cc(C3CC3)[nH]n2)ccc1O	-1	-6	5.2*	3	3
COc1cc(Br)c(-c2sc(Nc3ccccc3)n[n+]2-c2ccc(F)cc2)cc1OC	6	0	1	·	·
COC(=O)[C@]12C[C@H](CC(=O)NCc3ccc(OC)c(OC)c3)C(=O)N(CCC3=CCCCC3)C1=C[C@H](COCc1ccccc1)O[C@@H]2C	·	·	0	·	·
Cc1cc(NC(=O)Cc2cn(C)c3ccccc23)ccc1Nc1cccnc1	·	·	0	·	·
SMILES	p-CIP stab down	MsrA act	MsrA inhibitor	14-3-3 Bad PPI	MsrA conf
Cc1ccc(Nc2nc(=O)c3cc([N+](=O)[O-])ccc3s2)cc1	-5	0	0	25	·
Cc1c(C2Nc3ccccc3C2C)[nH]c2ccccc12 (stereo not drawn)	·	·	0	·	·
Cc1cccc(N=c2c([N+](=O)[O-])nn(-c3ccc(Cl)cc3)n2O)c1	4	-1	0	2	·
O=C(NC1CCCC1)[C@@H]1CCCN1C(=O)[C@H](Cc1cccnc1)NC(=O)N1CCOCC1	·	·	0	·	·
CN(CCc1ccccn1)C(=O)[C@@H](Cc1ccccc1)NC(=O)[C@H]1O[C@@H](n2ccc(=O)[nH]c2=O)[C@H](O)[C@@H]1O	·	·	-1	·	·
CC(C)CC(=O)Nc1ccc(C(=O)COC(=O)CN2C(=O)NC3(CCCCC3C)C2=O)cc1 (stereo not drawn)	·	-6	0	·	·
Cc1ccc(-c2csc(C3=C(O)CN(NC(=O)c4ccc([N+](=O)[O-])cc4)C3=N)n2)cc1	-6	-6	2	6	·
Cc1ccc(CNC(=O)CNS(=O)(=O)c2ccc(Br)s2)cc1	1	-2	1	·	·
CCc1cc2c(nc1CC)CCCN2S(=O)(=O)c1ccc(OC)cc1	·	·	1	·	·
C=CCN1C(=O)c2n[nH]c(C(C)C)c2C1c1ccc(C)cc1 (stereo not drawn)	·	·	2	·	·
CN(C)Cc1ccccc1	·	·	0	·	·
COc1ccc(CN2C(=NC(=O)c3ccccc3)SC3CS(=O)(=O)CC32)cc1 (stereo not drawn)	7	-11	-1	·	·
